PubChem BioAssay (NCI)
The panel holds about 83,000 compounds, 20% with a hit somewhere; the sample as a whole holds those more often.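 Single-dose data. Exposure time 48 hours. Values below 10 considered active.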 Unmarked numbers belong to inactive results. Activity calls are given as the source filed them.

Key:
Assay in all cases: NCI-60 one-dose screen, 48 h (100 = growth as untreated, 0 = no growth, -100 = all killed)
Settings in all cases: 10 µM unless noted
RPMI-8226 leukemia = tested on: RPMI-8226 leukemia
OVCAR-8 ovarian = tested on: OVCAR-8 ovarian
OVCAR-5 ovarian = tested on: OVCAR-5 ovarian
OVCAR-4 ovarian = tested on: OVCAR-4 ovarian
SK-OV-3 ovarian = tested on: SK-OV-3 ovarian
IGROV1 ovarian = tested on: IGROV1 ovarian
OVCAR-3 ovarian = tested on: OVCAR-3 ovarian
HS 578T breast = tested on: HS 578T breast
NCI/ADR-RES ovarian = tested on: NCI/ADR-RES ovarian
T-47D breast = tested on: T-47D breast
BT-549 breast = tested on: BT-549 breast
MDA-MB-435 melanoma = tested on: MDA-MB-435 melanoma
SW-620 colon = tested on: SW-620 colon
MCF7 breast = tested on: MCF7 breast
HCT-116 colon = tested on: HCT-116 colon
HCC-2998 colon = tested on: HCC-2998 colon
KM12 colon = tested on: KM12 colon

Compound `Cn1c2ccccc2c2c(OC(=O)c3ccccc3)c3c(nc21)-c1ccccc1C3` has a growth (RPMI-8226 leukemia) of 96.2%, a growth (OVCAR-8 ovarian) of 92.7% and a growth (OVCAR-5 ovarian) of 112%. For the same compound, the growth (OVCAR-4 ovarian) was 95.7%, the growth (SK-OV-3 ovarian) was 92% and the growth (IGROV1 ovarian) was 82.5%. For the same compound, the growth (OVCAR-3 ovarian) was 99.1%, the growth (HS 578T breast) was 107% and the growth (NCI/ADR-RES ovarian) was 99%. For the same compound, the growth (T-47D breast) was 63.7%, the growth (BT-549 breast) was 94% and the growth (MDA-MB-435 melanoma) was 104%. It also gave a growth (SW-620 colon) of 105%, a growth (MCF7 breast) of 72.7% and a growth (HCT-116 colon) of 95.9%. For the same compound, the growth (HCC-2998 colon) was 106% and the growth (KM12 colon) was 96.7%.
`N#Cc1c(-c2ccc(F)cc2)nc(N=Nc2c(O)[nH]c3ccccc23)nc1N1CCOCC1` gave a growth (RPMI-8226 leukemia) of 80.4%, a growth (OVCAR-8 ovarian) of 77.7% and a growth (OVCAR-5 ovarian) of 82.6%. The growth (OVCAR-4 ovarian) was -35.5% (active), the growth (SK-OV-3 ovarian) was 88.2% and the growth (IGROV1 ovarian) was 59.9%. For the same compound, the growth (OVCAR-3 ovarian) was 72.9%, the growth (HS 578T breast) was 38.5% and the growth (NCI/ADR-RES ovarian) was 57.3%. For the same compound, the growth (T-47D breast) was 80.2%, the growth (BT-549 breast) was 91.4% and the growth (MDA-MB-435 melanoma) was 67.7%. For the same compound, the growth (SW-620 colon) was 66.7%, the growth (MCF7 breast) was 64.4% and the growth (HCT-116 colon) was 47.2%. The growth (KM12 colon) was 75.1%.
For `COc1cc(/C=N/Nc2nc(-c3ccc(F)cc3)c(C#N)c(N3CCOCC3)n2)ccc1O`, the growth (RPMI-8226 leukemia) was 87.1%, the growth (OVCAR-8 ovarian) was 89.8% and the growth (OVCAR-5 ovarian) was 107%. For the same compound, the growth (OVCAR-4 ovarian) was 89.8%, the growth (SK-OV-3 ovarian) was 102% and the growth (IGROV1 ovarian) was 96.7%. The growth (OVCAR-3 ovarian) was 103%, the growth (HS 578T breast) was 102% and the growth (NCI/ADR-RES ovarian) was 102%. The growth (T-47D breast) was 93.6%, the growth (BT-549 breast) was 94.3% and the growth (MDA-MB-435 melanoma) was 97%. The growth (SW-620 colon) was 95%, the growth (MCF7 breast) was 93.2% and the growth (HCT-116 colon) was 96.8%. The growth (HCC-2998 colon) was 117% and the growth (KM12 colon) was 103%.
In the case of `NC(=O)c1ccc2nc3c(n2c1)C(=O)C(=O)c1ccccc1-3`, the growth (RPMI-8226 leukemia) is reported as -28.1% (active), the growth (OVCAR-8 ovarian) is reported as -61.2% (active) and the growth (OVCAR-5 ovarian) is reported as -86.4% (active). For the same compound, the growth (OVCAR-4 ovarian) was -97.3% (active), the growth (SK-OV-3 ovarian) was -89.2% (active) and the growth (IGROV1 ovarian) was -48.8% (active). The growth (OVCAR-3 ovarian) was -99.2% (active), the growth (HS 578T breast) was -6.37% (active) and the growth (NCI/ADR-RES ovarian) was -1.27% (active). The growth (T-47D breast) was -46.2% (active), the growth (BT-549 breast) was -94.3% (active) and the growth (MDA-MB-435 melanoma) was -91.4% (active). For the same compound, the growth (SW-620 colon) was -50.4% (active), the growth (MCF7 breast) was -55.5% (active) and the growth (HCT-116 colon) was -79.4% (active). For the same compound, the growth (HCC-2998 colon) was -84.5% (active) and the growth (KM12 colon) was -50.1% (active).
For `COc1cccc2c1-c1ccccc1C2=O`, the growth (RPMI-8226 leukemia) was 14.9%, the growth (OVCAR-8 ovarian) was 21.5% and the growth (OVCAR-5 ovarian) was 65.6%. The growth (OVCAR-4 ovarian) was 56.5%, the growth (SK-OV-3 ovarian) was 30.6% and the growth (IGROV1 ovarian) was 33.3%. The growth (OVCAR-3 ovarian) was -26.4% (active), the growth (HS 578T breast) was 19.6% and the growth (NCI/ADR-RES ovarian) was 8.62% (active). For the same compound, the growth (T-47D breast) was 33.2%, the growth (BT-549 breast) was -0.0616% (active) and the growth (MDA-MB-435 melanoma) was -48.2% (active). For the same compound, the growth (SW-620 colon) was 26.7%, the growth (MCF7 breast) was 24% and the growth (HCT-116 colon) was 12.9%. For the same compound, the growth (KM12 colon) was 36%.
With `COc1ccccc1C(=O)/C=C/c1cc2cccc(OC)c2[nH]c1=O` the growth (RPMI-8226 leukemia) was -14.5% (active), the growth (OVCAR-8 ovarian) was -5.37% (active) and the growth (OVCAR-5 ovarian) was 13.1%. For the same compound, the growth (OVCAR-4 ovarian) was 15.4%, the growth (SK-OV-3 ovarian) was 16.3% and the growth (IGROV1 ovarian) was 2.88% (active). The growth (OVCAR-3 ovarian) was -9.01% (active), the growth (HS 578T breast) was 39.3% and the growth (NCI/ADR-RES ovarian) was 3.01% (active). The growth (T-47D breast) was 11.3%, the growth (BT-549 breast) was -3.55% (active) and the growth (MDA-MB-435 melanoma) was 6.42% (active). The growth (SW-620 colon) was -6.28% (active), the growth (MCF7 breast) was 13.4% and the growth (HCT-116 colon) was -15% (active). The growth (KM12 colon) was -49.1% (active).
With `Cc1ccc(SC2c3ccc(C)cc3Oc3nc(N)c(C#N)c(N)c32)cc1` (stereo not given) the growth (RPMI-8226 leukemia) was 12.8%, the growth (OVCAR-8 ovarian) was 95% and the growth (OVCAR-5 ovarian) was 121%. The growth (OVCAR-4 ovarian) was 74.8%, the growth (SK-OV-3 ovarian) was 102% and the growth (IGROV1 ovarian) was 25.9%. It also gave a growth (OVCAR-3 ovarian) of 55.2%, a growth (HS 578T breast) of 96.2% and a growth (NCI/ADR-RES ovarian) of 92.1%. The growth (T-47D breast) was 16.8%, the growth (BT-549 breast) was 78.9% and the growth (MDA-MB-435 melanoma) was 91.6%. The growth (SW-620 colon) was 64.6%, the growth (MCF7 breast) was 5.14% (active) and the growth (HCT-116 colon) was 81.7%. It also gave a growth (HCC-2998 colon) of 103% and a growth (KM12 colon) of 96.8%.
`COC(=O)/C=C1\SC(=Nc2cccc(Cl)c2)N(CCc2c[nH]c3ccccc23)C1=O` was tested, and the growth (RPMI-8226 leukemia) was -25% (active), the growth (OVCAR-8 ovarian) was 51.4% and the growth (OVCAR-5 ovarian) was 73.6%. The growth (OVCAR-4 ovarian) was 62%, the growth (SK-OV-3 ovarian) was 83.8% and the growth (IGROV1 ovarian) was 53.7%. For the same compound, the growth (OVCAR-3 ovarian) was 33.3%, the growth (HS 578T breast) was 67.4% and the growth (NCI/ADR-RES ovarian) was 52.4%. It also gave a growth (T-47D breast) of 11.9%, a growth (BT-549 breast) of 44.8% and a growth (MDA-MB-435 melanoma) of 42.7%. The growth (SW-620 colon) was 40.5%, the growth (MCF7 breast) was 20.1% and the growth (HCT-116 colon) was 38.2%. The growth (HCC-2998 colon) was 52.9% and the growth (KM12 colon) was 24.3%.
Compound `CN1CCN(/C=C2\CC(C(=O)NCc3ccc(Cl)cc3Cl)NC2=O)CC1` (stereo not given) has a growth (RPMI-8226 leukemia) of 93.9%, a growth (OVCAR-8 ovarian) of 99.1% and a growth (OVCAR-5 ovarian) of 110%. It also gave a growth (OVCAR-4 ovarian) of 110%, a growth (SK-OV-3 ovarian) of 107% and a growth (IGROV1 ovarian) of 109%. It also gave a growth (OVCAR-3 ovarian) of 108%, a growth (HS 578T breast) of 103% and a growth (NCI/ADR-RES ovarian) of 107%. For the same compound, the growth (T-47D breast) was 113%, the growth (BT-549 breast) was 136% and the growth (MDA-MB-435 melanoma) was 119%. For the same compound, the growth (SW-620 colon) was 98%, the growth (MCF7 breast) was 103% and the growth (HCT-116 colon) was 110%. The growth (HCC-2998 colon) was 101% and the growth (KM12 colon) was 103%.
